Consider 38 molecules from PubChem BioAssay (EPA / NIEHS).

Active and inactive are the calls of the source. How the source made its calls: active means hit-call score of the fitted dose curve at least 0.9, where 1 is the maximum; inactive means score below 0.9.

Aryl hydrocarbon receptor (Homo sapiens), sequence (P35869 whole entry, looked up): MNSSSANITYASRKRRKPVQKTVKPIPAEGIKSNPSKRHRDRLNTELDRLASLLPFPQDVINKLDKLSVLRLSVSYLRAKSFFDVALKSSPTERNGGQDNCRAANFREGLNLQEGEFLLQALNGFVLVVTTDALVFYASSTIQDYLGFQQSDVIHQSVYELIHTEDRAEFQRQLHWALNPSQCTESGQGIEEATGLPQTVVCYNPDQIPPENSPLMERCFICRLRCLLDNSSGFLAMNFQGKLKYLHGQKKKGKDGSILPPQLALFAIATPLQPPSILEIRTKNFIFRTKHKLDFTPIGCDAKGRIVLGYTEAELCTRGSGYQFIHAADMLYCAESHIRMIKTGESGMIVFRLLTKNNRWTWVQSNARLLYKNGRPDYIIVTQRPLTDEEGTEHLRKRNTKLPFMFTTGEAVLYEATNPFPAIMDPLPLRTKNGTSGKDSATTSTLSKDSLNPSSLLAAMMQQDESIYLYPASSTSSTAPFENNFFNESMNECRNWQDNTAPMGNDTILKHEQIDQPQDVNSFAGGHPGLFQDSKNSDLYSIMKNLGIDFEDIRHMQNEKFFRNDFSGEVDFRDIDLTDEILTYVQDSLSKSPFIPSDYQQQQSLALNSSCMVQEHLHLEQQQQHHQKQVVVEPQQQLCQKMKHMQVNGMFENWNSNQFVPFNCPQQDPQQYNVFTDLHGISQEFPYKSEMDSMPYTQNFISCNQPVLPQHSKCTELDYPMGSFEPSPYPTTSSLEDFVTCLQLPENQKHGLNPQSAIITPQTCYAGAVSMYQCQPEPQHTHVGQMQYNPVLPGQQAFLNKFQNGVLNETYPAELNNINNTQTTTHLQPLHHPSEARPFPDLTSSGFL

In one experiment the target is Aryl hydrocarbon receptor (Homo sapiens) (UniProt P35869). The experiment can be described thus: ATG_Ahr_CIS: Attagene CIS-FACTORIAL HepG2 Assay for human Aryl Hydrocarbon Receptor (Ahr) (AID 2282930). The note with it: HepG2 AhR cis-factorial reporter transcription; actives raise or lower the signal. The gist of the method:
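Following 24 h of chemical dosing, transfected HepG2 liver cells with cis-driven reporter units were lysed for RNA; reporter mRNA was quantified via RT-PCR and capillary electrophoresis, and responses fitted bidirectionally from DMSO.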
In the case of `CCC(Cc1c(I)cc(I)c(N)c1I)C(=O)O` (stereo unspecified), the call was inactive.

For the molecule `C=C(C)CCCC`, the call was inactive.

Turning to `OCC(F)(F)C(F)(F)C(F)(F)C(F)(F)C(F)(F)C(F)(F)CO`, the result was inactive.

As to `C[C@]12CC[C@H]3C(=CCc4cc(O)ccc43)[C@@H]1CCC2=O`, the result was inactive.

With `Oc1ccc(C2(c3ccc(O)c(C4CCCCC4)c3)CCCCC2)cc1C1CCCCC1`, the outcome was inactive.

For the molecule `O=C(O)CCC(F)(F)C(F)(F)C(F)(F)C(F)(F)C(F)(F)C(F)(F)C(F)(F)F`, the molecule was called inactive.

Regarding `NCC(F)(F)C(F)(F)C(F)(F)C(F)(F)C(F)(F)C(F)(F)F`, the outcome was inactive.

With `CC(C)C(=O)OCc1ccccc1`, the molecule was called inactive.

`CO[Si](C)(CCC(F)(F)C(F)(F)C(F)(F)C(F)(F)C(F)(F)C(F)(F)F)OC`: the result was inactive.

As to `CCCCCCCCCc1ccc(OCCO)cc1`, the outcome was inactive.

Take `FC(F)(F)C(F)(F)C(F)(F)C(F)(F)C(F)(F)C(F)(F)C(F)(F)CCI`: the outcome was inactive.

Take `C[Si](C)O[Si](C)C`: the result was inactive.

On to `Cc1cnccn1`, for which the AC50 (as a rule, the concentration at which the activity in the assay is half-maximal) was 0.0965 µM (active).

In the case of `NCC(F)(F)C(F)(F)C(F)(F)C(F)(F)C(F)(F)C(F)(F)C(F)(F)C(F)(F)F`, the result was inactive.

`OCC(F)(F)C(F)(F)C(F)(F)CO`: the result was inactive.

On to `CN(C)C(C)(C)CO`, for which the outcome was inactive.

For `Nc1cc([N+](=O)[O-])cc(Cl)c1O`, the outcome was inactive.

In the case of `CCCCCCCCCCCCC[N+](C)(C)Cc1ccccc1`, the molecule was called inactive.

For the molecule `OCCCc1cccnc1`, the outcome was inactive.

`O=C(Cl)C(F)(F)C(F)(F)C(F)(F)C(F)(F)C(F)(F)C(F)(F)C(F)(F)F`: the molecule was classed as inactive.

Turning to `Cc1cc(C)c(O)c(C(C)(C)C)c1`, the molecule was called inactive.

Take `CCC(=O)OC(C)c1ccccc1` (stereo unspecified): the molecule was classed as inactive.

Consider `COc1ccccc1C=O`, for which the call was inactive.

`O=c1cccc[nH]1`: the molecule was called inactive.

Turning to `CCCCCCCCCCCC(=O)Cl`, the outcome was inactive.

Take `CCN=C1C=CC(=C(c2ccc(N(CC)CC)cc2)c2ccc(N(CC)CC)cc2)c2ccccc21`: the AC50 was 0.0482 µM (active).

As for `NC(=O)C(F)(F)C(F)(F)C(F)(F)F`, the result was inactive.

For `CC(C)CC=C(C=O)c1ccccc1`, the call was inactive.

Turning to `OCC(F)(F)C(F)(F)C(F)(F)C(F)(F)C(F)(F)C(F)(F)C(F)(F)C(F)(F)CO`, the molecule was called inactive.

Turning to `F[Si-2](F)(F)(F)(F)F`, the call was inactive.

Take `NC(=O)C(F)(F)C(F)(F)C(F)(F)C(F)F`: the result was inactive.

Turning to `O=C(O)C(F)(F)OC(F)(F)C(F)(F)OC(F)(F)C(F)(F)OC(F)(F)F`, the outcome was inactive.

With `CCCCC(CC)COC(=O)c1ccc(N(C)C)cc1` (stereo unspecified), the molecule was classed as inactive.

With `CCCCCCCCCCCCCC[P+](CCCC)(CCCC)CCCC`, the molecule was called inactive.

For `C=CCOC(=O)CC(C)C`, the molecule was classed as inactive.

For the molecule `O=C=Nc1cccc2c(N=C=O)cccc12`, the AC50 was 4.73 µM (active).

Consider `CC(O)C#CC(C)O` (stereo unspecified), for which the AC50 was 72.8 µM (active).

Turning to `CCOCN(C(=O)CS(=O)(=O)O)c1c(C)cccc1CC`, the call was inactive.

System in another experiment: not listed separately
As to the kind of experiment: ATG_AP_1_CIS: Attagene CIS-FACTORIAL HepG2 Assay for human Activator Protein 1 (AP-1) (AID 2282931). The note with it: HepG2 Attagene cis-factorial AP-1 reporter mRNA; actives raise or lower the signal. An outline of the steps: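 Transient MRTU transfection of HepG2 → 24 h chemical treatment → RNA isolation, RT-PCR, 6-FAM labelling, HpaI digest → capillary electrophoresis. Fit: bidirectional, DMSO negative control.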
As for `CCC(Cc1c(I)cc(I)c(N)c1I)C(=O)O` (stereo unspecified), the AC50 was 64.6 µM (active).

Take `C=C(C)CCCC`: the molecule was classed as inactive.

For `OCC(F)(F)C(F)(F)C(F)(F)C(F)(F)C(F)(F)C(F)(F)CO`, the outcome was inactive.

In the case of `C[C@]12CC[C@H]3C(=CCc4cc(O)ccc43)[C@@H]1CCC2=O`, the outcome was inactive.

For `Oc1ccc(C2(c3ccc(O)c(C4CCCCC4)c3)CCCCC2)cc1C1CCCCC1`, the AC50 is 33.4 µM (active).

For the molecule `O=C(O)CCC(F)(F)C(F)(F)C(F)(F)C(F)(F)C(F)(F)C(F)(F)C(F)(F)F`, the AC50 is 94.3 µM (active).

As for `NCC(F)(F)C(F)(F)C(F)(F)C(F)(F)C(F)(F)C(F)(F)F`, the molecule was classed as inactive.

Turning to `CC(C)C(=O)OCc1ccccc1`, the call was inactive.

As for `CO[Si](C)(CCC(F)(F)C(F)(F)C(F)(F)C(F)(F)C(F)(F)C(F)(F)F)OC`, the result was inactive.

For the molecule `CCCCCCCCCc1ccc(OCCO)cc1`, the AC50 was 2.26 µM (active).

Regarding `FC(F)(F)C(F)(F)C(F)(F)C(F)(F)C(F)(F)C(F)(F)C(F)(F)CCI`, the call was inactive.

As to `C[Si](C)O[Si](C)C`, the outcome was inactive.

For the molecule `Cc1cnccn1`, the outcome was inactive.

On to `NCC(F)(F)C(F)(F)C(F)(F)C(F)(F)C(F)(F)C(F)(F)C(F)(F)C(F)(F)F`, for which the result was inactive.

Turning to `OCC(F)(F)C(F)(F)C(F)(F)CO`, the molecule was called inactive.

Turning to `CN(C)C(C)(C)CO`, the molecule was classed as inactive.

For the molecule `Nc1cc([N+](=O)[O-])cc(Cl)c1O`, the outcome was inactive.

In the case of `CCCCCCCCCCCCC[N+](C)(C)Cc1ccccc1`, the molecule was classed as inactive.

As for `OCCCc1cccnc1`, the molecule was called inactive.

Consider `O=C(Cl)C(F)(F)C(F)(F)C(F)(F)C(F)(F)C(F)(F)C(F)(F)C(F)(F)F`, for which the AC50 is 66.7 µM (active).

Take `Cc1cc(C)c(O)c(C(C)(C)C)c1`: the call was inactive.

Turning to `CCC(=O)OC(C)c1ccccc1` (stereo unspecified), the result was inactive.

For `COc1ccccc1C=O`, the molecule was classed as inactive.

For `O=c1cccc[nH]1`, the call was inactive.

On to `CCCCCCCCCCCC(=O)Cl`, for which the AC50 was 82.8 µM (active).

With `CCN=C1C=CC(=C(c2ccc(N(CC)CC)cc2)c2ccc(N(CC)CC)cc2)c2ccccc21`, the AC50 is 0.191 µM (active).

As for `NC(=O)C(F)(F)C(F)(F)C(F)(F)F`, the outcome was inactive.

As for `CC(C)CC=C(C=O)c1ccccc1`, the AC50 was 100 µM (active).

In the case of `OCC(F)(F)C(F)(F)C(F)(F)C(F)(F)C(F)(F)C(F)(F)C(F)(F)C(F)(F)CO`, the result was inactive.

With `F[Si-2](F)(F)(F)(F)F`, the result was inactive.

For the molecule `NC(=O)C(F)(F)C(F)(F)C(F)(F)C(F)F`, the molecule was called inactive.

In the case of `O=C(O)C(F)(F)OC(F)(F)C(F)(F)OC(F)(F)C(F)(F)OC(F)(F)F`, the AC50 is 66.5 µM (active).

`CCCCC(CC)COC(=O)c1ccc(N(C)C)cc1` (stereo unspecified): the AC50 is 61.7 µM (active).

With `CCCCCCCCCCCCCC[P+](CCCC)(CCCC)CCCC`, the call was inactive.

Take `C=CCOC(=O)CC(C)C`: the result was inactive.

On to `O=C=Nc1cccc2c(N=C=O)cccc12`, for which the call was inactive.

`CC(O)C#CC(C)O` (stereo unspecified): the AC50 was 24.7 µM (active).

Take `CCOCN(C(=O)CS(=O)(=O)O)c1c(C)cccc1CC`: the molecule was classed as inactive.
